Among the data in PubChem BioAssay (Tox21) are Potency, activity change, positive = activation and outcome values, retold here.

Assay [1] is described as follows: qHTS assay to identify small molecule antagonists of the estrogen related receptor (ERR) signaling pathway (AID 1224819; active means well fitted curve in the direction sought with a large enough effect in the repeat runs; an effect the other way counts as inactive or inconclusive; further: nearly all actives have a fitted effect of over 50% in size; further: potency means the concentration at half of the fitted maximal effect). The method in brief: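 Seed ERR cells 2,000/well; rest 6 h at 37 C/5% CO2; pin compounds in DMSO; incubate 18 h at 37 C; add One-Glo; wait 30 min at room temperature; measure luminescence.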
The nature of assay [2]: qHTS assay to identify small molecule agonists of the estrogen related receptor (ERR) signaling pathway (AID 1224820; active means well fitted curve in the direction sought with a large enough effect in the repeat runs; an effect the other way counts as inactive or inconclusive; further: potency means the concentration at half of the fitted maximal effect). The method in brief:
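An ERR cell line provided by NTP was seeded at 2,000 cells per well and allowed to settle for 6 h before compounds in DMSO were added. After 18 h at 37 C, luciferase activity was measured by One-Glo luminescence.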
On the technique in general: In qHTS, concentration-response curves come from the screen itself.

A short description of assay [3]: qHTS assay to identify small molecule agonists of the estrogen related receptor signaling pathway with the pleiotropic PPARgamma coactivator (PGC) (AID 1224823; active means well fitted curve in the direction sought with a large enough effect in the repeat runs; an effect the other way counts as inactive or inconclusive; further: potency means the concentration at half of the fitted maximal effect). An outline of the steps: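 Compounds dissolved in DMSO are added by pin tool to PGC/ERR cells that have settled for 6 h, and incubation continues 18 h at 37 C. Reporter output is measured as One-Glo luminescence.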

A short description of assay [4]: qHTS assay to identify small molecule agonists of H2AX (AID 1224845; active means well fitted activation curve with a large enough effect in the signal ratio in the repeat runs, not every such curve was filed as active; the % refers to the signal ratio). An outline of the steps: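 Phospho-H2AX Ser139 measured by HTRF (ex 320 nm; em 665 and 620 nm) after 24 hr antibody incubation. Compounds, 15 concentrations, 0.76% DMSO, were applied to CHO-K1 cells for 3hr at 37C before lysis.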
A short description of assay [5]: qHTS assay to identify small molecule agonists of the estrogen related receptor (ERR) signaling pathway from Tox21 library (AID 1224849). Further: nearly all actives have a fitted effect of over 15% in size. The settings on record: ERR reporter cell line, ONE-Glo luciferase, 18 h; at 92.4 µM (top of the series) unless noted. An outline of the steps: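 Luciferase activity in ERR pathway reporter cells served as the agonist readout; exposure lasted 18 h at 37 C, with ONE-Glo detection after 30 min at room temperature.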

Assay [6] can be described thus: qHTS RealTime-Glo MT Cell Viability Assay in HEK293 cells - 0 hour (AID 1224880; active means well fitted curve in the direction sought with a large enough effect in the repeat runs; an effect the other way counts as inactive or inconclusive; further: top concentration of the series differs between compounds; nearly all actives have a fitted effect of over 45% in size). An outline of the steps: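 Kinetic, non-lysing viability readout. Seed HEK293 (600/well) with reagent, incubate 5 h at 37 C/5% CO2, pin 23 nL compound in DMSO, incubate at 37 C, read luminescence at 0, 8, 16, 24, 32, 40 h.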
The nature of assay [7]: qHTS assay to identify small molecule antagonists of the estrogen receptor alpha (ER-alpha) signaling pathway using the BG1 cell line in the presence of 0.1 nM 17-beta-estradiol - cell viability counter screen (AID 1259241; active means well fitted curve in the direction sought with a large enough effect in the repeat runs; an effect the other way counts as inactive or inconclusive; further: nearly all actives have a fitted effect of over 40% in size). The method in brief: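 CellTiter-Fluor read (30 min, 37C) on ER-alpha/ERE-luc VM7Luc4E2 cells; 22 hr compound treatment; agonist 0.1 nM E2 final; same-well multiplex.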

Assay [8] is described as follows: qHTS assay to identify small molecule antagonists of the androgen receptor (AR) signaling pathway using the MDA cell line in the presence of 0.5 nM R1881 - cell viability counter screen (AID 1259242; active means well fitted curve in the direction sought with a large enough effect in the repeat runs; an effect the other way counts as inactive or inconclusive; further: nearly all actives have a fitted effect of over 45% in size). An outline of the steps: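 Cells seeded at 3,000/well and allowed 5 hr at 37C, 0% CO2 before compound transfer and R1881 (0.5 nM final) addition; 16 hr later, live-cell protease fluorescence indicated cytotoxicity.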

A short description of assay [9]: Caspase-3/7 induction in HepG2 cells by small molecules, qHTS assay (AID 1346978; active means well fitted curve in the direction sought with a large enough effect in the repeat runs; an effect the other way counts as inactive or inconclusive; further: nearly all actives have a fitted effect of over 15% in size). An outline of the steps: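 Caspase-3/7 induction was measured by Caspase-Glo 3/7 luminescence (30 min, room temperature) after a 17 hr compound exposure of wild-type HepG2 cells seeded at 2,000 per well and pre-incubated 5 hr.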
In assay [10] the target is Acetylcholinesterase (Homo sapiens) (UniProt P22303). In words: Acetylcholinesterase (AChE) small molecule antagonists: colormetric cell-based qHTS assay (AID 1347395). Further: nearly all actives have a fitted effect of over 30% in size. Further: potency means the concentration at half of the fitted maximal effect. The method in brief: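 In this cell-based qHTS, attached SH-SY5Y cells were treated with test chemicals for 30 min, after which acetylthiocholine hydrolysis was followed by DTNB colour development over 90 min at 37 C.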

Assay [11] has the same target. As to the kind of experiment: Acetylcholinesterase (AChE) small molecule antagonists: enzyme-based qHTS assay (AID 1347397). Further: nearly all actives have a fitted effect of over 55% in size. To be noted: Potency: AChE enzyme activity inhibition; outcome: AChE enzyme activity inhibition. The method in brief: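 Colorimetric DTNB readout of acetylthiocholine hydrolysis, 10 min at room temperature, after 30 min room-temperature exposure of 50 mU/mL recombinant human enzyme to compound; DMSO vehicle control.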

The target is the same in assay [12]. In words: Acetylcholinesterase (AChE) small molecule antagonists: fluorescence cell-based qHTS assay (AID 1347398). Further: nearly all actives have a fitted effect of over 50% in size. To be noted: Potency: AChE activity; outcome: AChE activity. An outline of the steps:
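Cellular AChE activity read as thiocholine from acetylthiocholine hydrolysis, detected by Thiolite Green fluorescence at 490/520 nm after 40 min at room temperature. Compounds were pre-incubated 30 min at 37 C on adherent SH-SY5Y cells.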

Assay [13] has the same target. As to the kind of experiment: Acetylcholinesterase (AChE) small molecule antagonists: enzyme-based qHTS assay with human liver microsomes (AID 1347399). Further: nearly all actives have a fitted effect of over 60% in size. To be noted: Potency: qHTS inhibition; outcome: qHTS inhibition. The method in brief: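 Recombinant human AChE (50 mU/mL in the enzyme mix) and human liver microsomes (0.25 mg/mL final) were preincubated with compound and NADPH (0.25 mg/mL final) for 30 min at 37 C. Acetylthiocholine/DTNB was then added; thiocholine was read colorimetrically after 10 min at room temperature.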

A short description of assay [14]: qHTS assay for small molecule agonists of the p53 signaling pathway (AID 651631). Further: nearly all actives have a fitted effect of over 15% in size. Further: potency means the concentration at half of the fitted maximal effect. The method in brief: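 Quantitative high-throughput format: 4,000 p53RE-bla HCT-116 cells/well, 5 h pre-incubation, 16 h compound exposure at 37 °C, 2 h room-temperature substrate step, fluorescence intensity measured.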

Molecules are shown by their SMILES. Records with an inconclusive call do not appear. Some structures have more than one record in an assay (separate samples or runs), and their calls can disagree. The source made the active and inactive calls. Unless noted, the call rests on the fitted dose curve.
On the % scale 0 is the no-effect control and ±100 the full control effect.

Sequence of Acetylcholinesterase (Homo sapiens) (P22303 whole entry, looked up): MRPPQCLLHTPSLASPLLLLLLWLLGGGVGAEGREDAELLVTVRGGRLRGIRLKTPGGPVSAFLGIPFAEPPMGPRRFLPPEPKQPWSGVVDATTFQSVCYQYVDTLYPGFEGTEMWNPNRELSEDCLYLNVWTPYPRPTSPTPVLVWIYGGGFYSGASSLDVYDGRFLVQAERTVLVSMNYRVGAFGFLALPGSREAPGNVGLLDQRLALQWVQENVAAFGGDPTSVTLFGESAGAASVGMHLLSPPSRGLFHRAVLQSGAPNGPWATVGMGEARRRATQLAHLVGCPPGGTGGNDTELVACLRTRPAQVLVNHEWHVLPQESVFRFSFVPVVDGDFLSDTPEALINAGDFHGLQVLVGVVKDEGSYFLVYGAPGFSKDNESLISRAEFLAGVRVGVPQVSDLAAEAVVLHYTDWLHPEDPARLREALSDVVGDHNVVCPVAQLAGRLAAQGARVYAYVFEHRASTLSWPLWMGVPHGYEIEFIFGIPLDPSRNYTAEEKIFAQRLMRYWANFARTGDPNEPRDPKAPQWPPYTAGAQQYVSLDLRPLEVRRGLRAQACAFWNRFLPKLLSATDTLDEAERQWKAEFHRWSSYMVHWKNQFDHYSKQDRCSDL

For `c1ccc2c(c1)[I+]c1ccccc1-2`, in assay [1], the Potency is 31 nM (active). Further, the Potency entry in assay [2] and in assay [3] was “inactive” each time.

Turning to `Oc1c(I)cc(I)cc1I`, the Potency entry in assay [4], in [7], in assay [8], in assay [9], in assay [10] and in assay [11] was “inactive” throughout. Besides, the Potency result in assay [12] and in [13] was “inactive” in each case. Besides, the activity change, positive = activation in assay [5] is -24.5% (inactive). In addition, the result in [6] was inactive.

Take `CC1(C)[C@H](C(=O)OCc2cccc(Oc3ccccc3)c2)[C@@H]1C=C(Cl)Cl`: the Potency entry in assay [10], in assay [11], in assay [12] and in [13] was “inactive” each time.

On to `Cc1ccc([N+](=O)[O-])cc1N`, for which the Potency entry in assay [14], in assay [4], in assay [10], in assay [11], in [12] and in assay [13] was “inactive” in each case.

As to `O=Nc1ccc(Nc2ccccc2)cc1`, the Potency in assay [14] is 61100 nM (active). The activity change, positive = activation in [5] is -79.9% (active). Further, the Potency entry in assay [9], in assay [10], in assay [11], in assay [12] and in assay [13] was “inactive” in each case.

For `CCCCCCCCCCCCCC(=O)O[C@@H]1[C@@H](C)[C@@]2(O)[C@@H](C=C(CO)C[C@@]3(O)C(=O)C(C)=C[C@@H]23)C2C(C)(C)[C@@]21OC(C)=O` (stereo not given in full), the Potency result in assay [1] is “inactive”. The values for the Potency in assay [2] and in [3] were 8.72 nM (active) and 6.71 nM (active), respectively.

As to `CCCCCCCCCc1ccc(OCCOCCO)cc1`, the Potency result in assay [4], in assay [10], in [11], in assay [12] and in assay [13] was “inactive” throughout.

Take `CC1(C(=O)O)C2CCC(O2)C1(C)C(=O)O` (stereo not given): the Potency entry in assay [2] was “inactive”.

As to `Cc1cc([N+](=O)[O-])ccc1N`, the Potency result in [14], in assay [4], in assay [9], in assay [10], in assay [11] and in [12] was “inactive” throughout. For the same compound, in assay [13], the Potency result is “inactive”.

As to `Cc1ccc(O)cc1C`, the result in assay [6] was inactive.

For `CNc1ccccc1`, the Potency result in assay [4], in assay [10], in [11], in assay [12] and in assay [13] was “inactive” each time. Moreover, in [5], the activity change, positive = activation was -1.42% (inactive).

Turning to `N#CCCNCCC#N`, the Potency result in assay [10], in [11], in assay [12] and in [13] was “inactive” throughout.

As to `Nc1ccc(N)c2ccccc12`, the activity change, positive = activation in assay [5] was -69.5% (inactive). Also, the Potency result in [9], in assay [10], in assay [11], in assay [12] and in assay [13] was “inactive” each time.

For the compound `COC[C@H]1OC(=O)c2coc3c2[C@@]1(C)C1=C(C3=O)C2CCC(=O)[C@@]2(C)C[C@H]1OC(C)=O` (stereo not given in full), the Potency result in assay [2] and in [3] was “inactive” throughout.

With `O=[N+]([O-])/C=C/c1ccc2c(c1)OCO2`, the Potency entry in assay [2] and in assay [3] was “inactive” throughout.

As to `NC(=Nc1ccccc1)Nc1ccccc1`, the Potency entry in assay [14], in assay [9], in assay [11], in assay [12] and in [13] was “inactive” in each case. Moreover, the activity change, positive = activation in assay [5] is 17.6% (active). Further, in [10], the Potency was 63.3 µM (active) and inactive.

`CN1CC[C@@]2(C)c3cc(O)ccc3N(C)C12` (stereo not given in full): the Potency entry in [2] and in assay [3] was “inactive” in each case.

In the case of `Cc1cccc(C)c1`, the Potency entry in assay [4], in assay [9], in [10], in assay [11], in [12] and in assay [13] was “inactive” each time. For the same compound, the activity change, positive = activation in [5] is 1.06% (inactive).

In the case of `CN1[C@@H]2CC[C@@H]1CC(OC(=O)C(CO)c1ccccc1)C2` (stereo not given in full), the Potency result in assay [4] is “inactive”.

`c1ccc2c(c1)ccc1ncccc12`: in assay [5], the activity change, positive = activation is -4.48% (inactive). The Potency entry in assay [9], in assay [10], in assay [11], in [12] and in [13] was “inactive” in each case.

In the case of `c1ccc(CCCN2CCN(CCOC(c3ccccc3)c3ccccc3)CC2)cc1`, the Potency entry in assay [2] and in [3] was “inactive” in each case.

In the case of `N#CC1(O)CCCCC1`, the Potency result in [4], in [10], in assay [11], in [12] and in [13] was “inactive” each time.

In the case of `O=C1OC(=O)c2c(Br)c(Br)c(Br)c(Br)c21`, the Potency entry in assay [4], in assay [9], in assay [10], in assay [11], in assay [12] and in assay [13] was “inactive” each time.

As for `Cc1c2ccncc2c(C)c2c1[nH]c1ccccc12`, the Potency entry in [2] and in [3] was “inactive” throughout.
